PfM18AAP inh = PfM18AAP enzyme inhibition; recombinant PfM18AAP, H-Glu-NHMec fluorogenic cleavage; inhibition, % at 7.35 µM; 290,000 tested, 1.2% active;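 active = inhibition above the campaign mean inhibition over all tested compounds plus 3 SD, cut at about 28% in these data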
PfG6PD inh = PfG6PD (Plasmodium falciparum) enzyme inhibition; inhibition, % at 20 µM; 350,000 tested, 0.78% active; AID 504690; PfGluPho enzyme, NADPH resazurin-diaphorase fluorescence;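 active = inhibition reaching at least a set limit at 20 µM in the primary screen, cut at about 59% in these data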
PHOSPHO1 inh = inhibitors of human PHOSPHO1 phosphatase; AID 1565; recombinant PHOSPHO1, absorbance phosphatase assay; inhibition, % at 13.3 µM; 290,000 tested, 1.1% active; in the data active = inhibition above about 60%
Target sequence (Q8TCT1 whole entry, looked up): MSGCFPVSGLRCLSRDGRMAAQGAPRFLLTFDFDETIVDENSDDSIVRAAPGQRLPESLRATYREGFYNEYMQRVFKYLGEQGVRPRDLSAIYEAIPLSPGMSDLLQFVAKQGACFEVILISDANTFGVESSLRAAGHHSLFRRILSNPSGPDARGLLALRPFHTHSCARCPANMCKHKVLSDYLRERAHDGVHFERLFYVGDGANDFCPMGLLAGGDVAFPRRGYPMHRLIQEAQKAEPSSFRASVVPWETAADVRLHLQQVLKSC
H9c2 protect = myocardial damage modulation in H9c2 cells | 360,000 tested, 0.63% active | protection from H2O2 cell death, % at 20 µM | H9c2 cardiomyocytes, H2O2 injury protection, ATPLite, 2 h;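 active = compounds giving at least 50% protection of heart cells from peroxide-induced death in the single-dose screen, raw or plate-pattern-corrected value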
ALR inh = inhibitors of human sulfhydryl oxidase ALR; P55789; purified ALR, DTT oxidation, H2O2 HRP-luminol luminescence; inhibition, % (concentration not given with the values); 290,000 tested, 3.8% active; AID 485317;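 active = mean replicate inhibition above about 79%, with every replicate also reaching it, limit read from the data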
Hits are given with their value; – = inactive; · = not tested or not shown. Compounds with a hit are over-represented: about 5.6% of the library has one in this group of screens.

SMILES | PfM18AAP inh | PfG6PD inh | PHOSPHO1 inh | H9c2 protect | ALR inh
Cc1ccc(/C=C/C(=O)N2CCN(c3ccc(F)cc3)CC2)o1 | – | – | – | – | –
COc1cc(NC(=S)NCc2cccnc2)cc(OC)c1 | – | – | – | – | –
COc1ccc(CN2CC(C(N)=O)Oc3ccccc32)cc1F (configuration not stated) | – | – | – | – | 98.5
Cc1ccc(S(=O)(=O)N(C)CC(=O)Nc2nnc(CC(C)C)s2)cc1 | – | – | – | – | –
Cc1cn([C@H]2C[C@H](O)[C@@H](/C=C/C(=O)NCc3ccc(N(C)C)cc3)O2)c(=O)[nH]c1=O | · | · | · | – | ·
CC(C)c1ccc(CN2CCN(C(=O)CSc3nnnn3C3CC3)CC2)cc1 | · | – | · | – | ·
CC1CC(C)C(=NNC(N)=O)C(C(O)CC2CCC(=O)NC2=O)C1 (configuration not stated) | · | – | · | – | ·
CCCC(=O)NNc1c2ccccc2nc2ccccc12 | – | – | – | – | 99
COC(=O)c1cc(S(=O)(=O)N(C)c2ccc(C)c(C)c2)c[nH]1 | – | – | – | – | –
OC1c2c(F)cccc2N=C2CCCCCN21 (configuration not stated) | · | · | · | – | ·
O=C(O)CSc1nnc(SCc2cccc3ccccc23)s1 | – | – | – | – | 98
CN(C(=O)c1sc2nc(N3CCOCC3)c3c(c2c1N)CCCC3)c1ccccc1 | – | – | – | 61 | –
CCSC1=C(C#N)C(c2ccc(OC)c(OC)c2)CC(=O)N1 (configuration not stated) | – | – | – | – | ·
COc1ccc(-c2nc(CS(=O)CC(=O)NC3CCCc4ccccc43)c(C)o2)cc1OC (configuration not stated) | – | – | – | – | 99
Cc1nc(-c2ccc(F)cc2)c(CC(=O)N(C)CC(=O)Nc2cccc(F)c2)s1 | · | – | · | – | ·
CCOC(=O)c1c(C)[nH]c(C(=O)COc2ccc3ccc(=O)oc3c2)c1C | · | – | · | 52 | –
COc1ccc(N2C(=O)CC(Sc3nc4ccccc4s3)C2=O)cc1OC (configuration not stated) | – | – | – | – | 97
N/N=C1\CCCc2c1[nH]c1ccc([N+](=O)[O-])cc21 | – | – | 88 | – | ·
Cc1cc2nc3s/c(=C/c4ccc(-c5ccccc5C(=O)O)o4)c(=O)n3c2cc1C | – | – | – | – | –

Assay outcomes deposited in PubChem BioAssay by several laboratories.
